{
  "source": "PubChem BioAssay (NCATS)",
  "note": "Results filed as inconclusive are left out. Where a call stands in place of a potency, no number is given. Active and inactive are the calls of the source. The call rests on the fitted dose curve; in most records, active means well fitted inhibition curve with a large enough effect; inconclusive means small, poorly fitted or top-dose-only effect; inactive means flat fitted curve, though single readings scatter.",
  "data": [
    {"system": "Zika virus NS2B-NS3 protease", "test": "Primary screen GU AMC qHTS for Zika virus inhibitors (AID 1347154); further: nearly all actives have a fitted effect of over 70% in size", "details": "Zika NS2B-NS3 unlinked protease, AMC fluorogenic substrate; series mostly up to 54.1 µM", "summary_of_the_method": "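Unlinked Zika NS2B hydrophilic domain/NS3 protease domain noncovalent complex (25 nM final) in 10 mM Tris-HCl pH 8.0, 0.01% Tween 20, with AMC peptide substrate. Fluorescence (ex 340, em 450 nm) change over 15 min, room temperature; percent inhibition fitted to 4-parameter Hill equation.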", "values": [
      {"smiles": "C[C@]12Cc3cn[nH]c3C[C@@H]1CC[C@@H]1[C@H]2CC[C@@]2(C)[C@H]1CC[C@]2(C)O", "Potency": "inactive"},
      {"smiles": "CC(C)[C@]12O[C@@H]1[C@@H]1O[C@]13[C@]1(O[C@H]1C[C@@H]1C4=C(CC[C@@]13C)C(=O)OC4)[C@H]2O", "Potency": "inactive"},
      {"smiles": "Nc1ccc(Sc2ccc(N)cc2)cc1", "Potency": "inactive"},
      {"smiles": "COc1cccc2c1[C@]13CCN(CC4CC4)[C@H](C2)[C@]1(OC)CCC(=O)C3", "Potency": "inactive"},
      {"smiles": "C/C=C(/C)C(=O)O[C@H]1C(C)=C2[C@H]([C@@H]1OC(=O)CCCCCCC)[C@@](C)(OC(C)=O)C[C@H](OC(=O)CCC)[C@@]1(O)[C@H]2OC(=O)[C@@]1(C)O", "Potency": "inactive"},
      {"smiles": "CC[C@@H]1[C@@H](C)O[C@@](O)([C@@H](C)[C@H](O)[C@H](C)[C@H]2OC(=O)C=CC=C[C@@H](C)[C@@H]([C@@H](C)[C@@H](O)[C@H](C)[C@@]3(O)C[C@H](O[C@H]4C[C@H](O)[C@H](O)[C@H](C)O4)[C@H](CC)[C@@H](C)O3)OC(=O)C=CC=C[C@@H]2C)C[C@H]1O[C@H]1C[C@H](O)[C@H](O)[C@H](C)O1", "Potency": "inactive"},
      {"smiles": "N=c1c2c(-c3ccccc3)c(-c3ccccc3)n(Cc3ccccc3)c2ncn1C1CCC(O)CC1", "note": "(centres undefined)", "Potency": "inactive"},
      {"smiles": "C[C@]12CC[C@H](O)CC1=CC[C@H]1[C@H]3CCC(=O)[C@@]3(C)CC[C@@H]12", "Potency": "inactive"},
      {"smiles": "CC(=Cc1csc(C)n1)[C@@H]1C[C@H]2O[C@@H]2CCC[C@H](C)[C@@H](O)[C@@H](C)C(=O)C(C)(C)[C@@H](O)CC(=O)O1", "Potency": "inactive"},
      {"smiles": "Nc1ccc(Cl)cc1N", "Potency": "inactive"},
      {"smiles": "ClC1=C(Cl)[C@]2(Cl)[C@@H]3[C@@H]4C[C@@H]([C@H]5O[C@@H]45)[C@@H]3[C@@]1(Cl)C2(Cl)Cl", "Potency": "inactive"},
      {"smiles": "CCCCC(CC)COC(=O)c1ccccc1C(=O)OCC(CC)CCCC", "note": "(centres undefined)", "Potency": "inactive"},
      {"smiles": "C[C@@]12OC(=O)[C@]1([C@@H](O)[C@@H]1C=CCCC1)NC(=O)[C@H]2CCCl", "Potency": "inactive"},
      {"smiles": "O=C(O)COc1nc(Cl)c(Cl)cc1Cl", "Potency": "inactive"},
      {"smiles": "O=C(O)CCCOc1ccc(Cl)cc1Cl", "Potency": "inactive"},
      {"smiles": "CN(C)NC(=O)CCC(=O)O", "Potency": "inactive"},
      {"smiles": "CC(C)(C)C(O)C(Oc1ccc(Cl)cc1)n1cncn1", "note": "(centres undefined)", "Potency": "inactive"},
      {"smiles": "Clc1ccccc1C(c1ccccc1)(c1ccccc1)n1cccn1", "Potency": "inactive"},
      {"smiles": "COCC1(CO)C(=O)C2CCN1CC2", "note": "(centres undefined)", "Potency": "inactive"},
      {"smiles": "CCN1C[C@]2(OC(=O)c3ccccc3NC(C)=O)CC[C@H](OC)[C@@]34[C@H]5CC6[C@@H](OC)C[C@](O)(C(C[C@@H]23)[C@@H]14)[C@@]5(O)[C@@H]6OC", "Potency": "inactive"},
      {"smiles": "COc1ccc2c(c1)CN(C)CC2c1ccc(Cl)c(Cl)c1", "note": "(centres undefined)", "Potency": "inactive"},
      {"smiles": "C[C@]12CC[C@H]3[C@@H](CCC4=CC(=O)CC[C@@]43C)[C@H]1CC[C@H]2O", "Potency": "inactive"},
      {"smiles": "CC(C)N[C@@H]1CCn2c(=O)[nH]c3cccc(c32)[C@@H]1O", "Potency": "inactive"},
      {"smiles": "COc1ccc(C(=O)c2c(C)n(CCN3CCOCC3)c3cc(I)ccc23)cc1", "Potency": "inactive"},
      {"smiles": "CN[C@@H](C)[C@H](O)c1ccccc1", "Potency": "inactive"},
      {"smiles": "C[C@@H]1[C@H](O)[C@@H](C)C=CC=CCCC=CC=CC=CC=C[C@H](O[C@H]2O[C@@H](C)[C@H](O)[C@@H](N)[C@@H]2O)CC2O[C@](O)(C[C@@H](O)[C@H](O)CC[C@@H](O)C[C@@H](O)C[C@@H](O)CC(=O)O[C@H]1C)C[C@H](O)[C@H]2C(=O)O", "Potency": "inactive"},
      {"smiles": "CCCN1CCO[C@@H]2c3cc(O)ccc3OC[C@@H]21", "Potency": "inactive"},
      {"smiles": "Fc1cc(Br)ccc1CBr", "Potency": "inactive"},
      {"smiles": "COc1ccc(C(c2ccc(OC)cc2)C(Cl)(Cl)Cl)cc1", "Potency": "inactive"},
      {"smiles": "CC(=Cc1csc(C)n1)[C@@H]1C[C@H]2O[C@]2(C)CCC[C@H](C)[C@@H](O)[C@@H](C)C(=O)C(C)(C)[C@@H](O)CC(=O)O1", "Potency": "inactive"},
      {"smiles": "Nc1ccc([N+](=O)[O-])cc1", "Potency": "inactive"},
      {"smiles": "C[C@]12CCC(=O)C(O)=C1CC[C@@H]1[C@H]3CCC(=O)[C@@]3(C)CC[C@@H]12", "Potency": "inactive"},
      {"smiles": "COCCOCCO", "Potency": "inactive"},
      {"smiles": "O=C(Nc1ccncc1)C(=O)c1cn(Cc2ccc(Cl)cc2)c2ccccc12", "Potency": "inactive"}
    ]}
  ]
}
